Reference: PubChem BioAssay (NCI)
This is part of a sample that, as a whole, favours compounds with a hit. Of some 83,000 tested, about 20% had one in any assay.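 Results are percent growth after 48 hours of single-concentration exposure. 100 means growth as in untreated cells, lower positive values show inhibition; negative values down to -100 show cell death.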 Activity calls are given as the source filed them. The calls were made as follows: active = growth percent below 10; inactive = the rest.

Legend:
Assay in all cases: NCI-60 one-dose screen, 48 h (100 = growth as untreated, 0 = no growth, -100 = all killed)
Details in all cases: 10 µM unless noted
SR leukemia = system: SR leukemia
RPMI-8226 leukemia = system: RPMI-8226 leukemia
OVCAR-8 ovarian = system: OVCAR-8 ovarian
OVCAR-5 ovarian = system: OVCAR-5 ovarian
OVCAR-4 ovarian = system: OVCAR-4 ovarian
SK-OV-3 ovarian = system: SK-OV-3 ovarian
IGROV1 ovarian = system: IGROV1 ovarian
OVCAR-3 ovarian = system: OVCAR-3 ovarian
HS 578T breast = system: HS 578T breast
NCI/ADR-RES ovarian = system: NCI/ADR-RES ovarian

Measured: growth

O=C1/C(=C/c2ccccc2[N+](=O)[O-])COc2ccc(O)cc21
inactive: SR leukemia 22.2% | OVCAR-4 ovarian 15.6% | SK-OV-3 ovarian 77.7%
active: RPMI-8226 leukemia 3.29% | OVCAR-8 ovarian 6.3% | OVCAR-5 ovarian -19% | IGROV1 ovarian -0.209% | OVCAR-3 ovarian 7.73% | HS 578T breast 5.1% | NCI/ADR-RES ovarian 2.55%

COc1ccc2nc3ccccc3c(NCc3ccc(F)cc3)c2c1
active: SR leukemia -1.12% | RPMI-8226 leukemia -43% | IGROV1 ovarian 8.15%
inactive: OVCAR-8 ovarian 19.4% | OVCAR-5 ovarian 18.1% | OVCAR-4 ovarian 13.6% | SK-OV-3 ovarian 37.9% | OVCAR-3 ovarian 31.2% | HS 578T breast 26.1% | NCI/ADR-RES ovarian 15.1%

O=C(Cn1cc(CN2C(=O)c3ccccc3S2(=O)=O)nn1)Nc1cccc(Cl)c1
inactive: SR leukemia 113% | RPMI-8226 leukemia 104% | OVCAR-8 ovarian 113% | OVCAR-5 ovarian 112% | OVCAR-4 ovarian 109% | SK-OV-3 ovarian 79.3% | IGROV1 ovarian 108% | OVCAR-3 ovarian 106% | HS 578T breast 107% | NCI/ADR-RES ovarian 93.1%

CC(C)CCSc1nc(Nc2ccccc2)c(C#N)c(-c2ccccc2)n1
active: OVCAR-4 ovarian -7.19%
inactive: SR leukemia 27.2% | RPMI-8226 leukemia 73.9% | OVCAR-8 ovarian 42.7% | OVCAR-5 ovarian 64.9% | SK-OV-3 ovarian 69.1% | IGROV1 ovarian 17.3% | OVCAR-3 ovarian 57.6% | HS 578T breast 14.3% | NCI/ADR-RES ovarian 52.4%

COc1cccc(Nc2ccnc3[nH]c4ccc([N+](=O)[O-])cc4c23)c1
inactive: SR leukemia 31.5% | RPMI-8226 leukemia 65.2% | OVCAR-8 ovarian 32.2% | OVCAR-5 ovarian 110% | OVCAR-4 ovarian 27.2% | SK-OV-3 ovarian 47.5% | IGROV1 ovarian 33.1% | OVCAR-3 ovarian 46.9% | HS 578T breast 27.8% | NCI/ADR-RES ovarian 44.4%

COc1cc2c(/C=C3\C(=O)Nc4ccccc43)c(C(=O)O)[nH]c2cc1C
active: IGROV1 ovarian -10%
inactive: SR leukemia 91.3% | RPMI-8226 leukemia 87% | OVCAR-8 ovarian 103% | OVCAR-5 ovarian 59.1% | OVCAR-4 ovarian 95.3% | SK-OV-3 ovarian 129% | OVCAR-3 ovarian 108% | HS 578T breast 137% | NCI/ADR-RES ovarian 84.1%

Cc1ccc(C(=O)c2ccc(CC(=O)N/N=C/c3ccc(O)cc3O)n2C)cc1
inactive: SR leukemia 17.3% | RPMI-8226 leukemia 48.4% | OVCAR-8 ovarian 48.4% | OVCAR-5 ovarian 63.4% | OVCAR-4 ovarian 20.7% | SK-OV-3 ovarian 45.1% | IGROV1 ovarian 41.7% | OVCAR-3 ovarian 37.2% | HS 578T breast 74.9% | NCI/ADR-RES ovarian 34.6%

O=C(Cn1nnc2ccccc21)Nc1ccc(-c2nc3ccccc3s2)cc1
inactive: SR leukemia 40.2% | RPMI-8226 leukemia 85.3% | OVCAR-8 ovarian 98.5% | OVCAR-5 ovarian 104% | OVCAR-4 ovarian 72.2% | SK-OV-3 ovarian 104% | IGROV1 ovarian 97.5% | OVCAR-3 ovarian 90.4% | HS 578T breast 112% | NCI/ADR-RES ovarian 96.2%

CCN(CC)CCN(CCN(CC)CC)c1ccccc1
inactive: SR leukemia 111% | RPMI-8226 leukemia 103% | OVCAR-8 ovarian 91.4% | OVCAR-5 ovarian 94.3% | OVCAR-4 ovarian 101% | SK-OV-3 ovarian 92.7% | IGROV1 ovarian 90% | OVCAR-3 ovarian 109% | HS 578T breast 89.2% | NCI/ADR-RES ovarian 100%

O=[N+]([O-])/C(=C\c1ccco1)c1ccccc1Cl
inactive: SR leukemia 55.3% | RPMI-8226 leukemia 85.9% | OVCAR-8 ovarian 81.6% | OVCAR-5 ovarian 75.4% | OVCAR-4 ovarian 69.3% | SK-OV-3 ovarian 60.1% | IGROV1 ovarian 75.7% | OVCAR-3 ovarian 77.9% | HS 578T breast 84.8% | NCI/ADR-RES ovarian 85.5%

Cn1ncc2ccc(-c3nc(-c4ccccc4)[nH]c3-c3n[nH]c(=O)n3C3CC3)cc21
inactive: SR leukemia 82.9% | RPMI-8226 leukemia 94% | OVCAR-8 ovarian 99% | OVCAR-5 ovarian 98% | OVCAR-4 ovarian 93.6% | SK-OV-3 ovarian 94.5% | IGROV1 ovarian 111% | OVCAR-3 ovarian 107% | HS 578T breast 100% | NCI/ADR-RES ovarian 107%

COc1ccc(-c2cn(-c3ccc(Cl)cc3)c(SCC(=O)c3ccc([N+](=O)[O-])cc3)n2)cc1
inactive: SR leukemia 90.1% | RPMI-8226 leukemia 97.2% | OVCAR-8 ovarian 51.8% | OVCAR-5 ovarian 90.5% | OVCAR-4 ovarian 38.7% | SK-OV-3 ovarian 85.2% | IGROV1 ovarian 83% | OVCAR-3 ovarian 106% | HS 578T breast 41% | NCI/ADR-RES ovarian 79.5%

COc1ccc(NC(=O)c2ccc(C(=O)Nc3ccc(OC)cc3OC)cc2)c(OC)c1
inactive: SR leukemia 87.9% | RPMI-8226 leukemia 80.1% | OVCAR-8 ovarian 44.5% | OVCAR-5 ovarian 81.2% | OVCAR-4 ovarian 88.2% | SK-OV-3 ovarian 43.8% | IGROV1 ovarian 54.7% | OVCAR-3 ovarian 90.6% | HS 578T breast 39.3% | NCI/ADR-RES ovarian 79.6%

CCC(CC)(N(CC(=O)O)CC(=O)O)C(CC)(CC)N(CC(=O)O)CC(=O)O
inactive: SR leukemia 93.7% | RPMI-8226 leukemia 82.7% | OVCAR-8 ovarian 101% | OVCAR-5 ovarian 117% | OVCAR-4 ovarian 101% | SK-OV-3 ovarian 104% | IGROV1 ovarian 116% | OVCAR-3 ovarian 121% | HS 578T breast 118% | NCI/ADR-RES ovarian 107%

COc1ccc(Cl)cc1Nc1nc(C(F)(F)F)ccc1C(=O)N/N=C/c1ccccc1Cl
inactive: OVCAR-8 ovarian 11.2% | OVCAR-5 ovarian 22% | SK-OV-3 ovarian 11.7%
active: SR leukemia -15.1% | RPMI-8226 leukemia -56.6% | OVCAR-4 ovarian -18.3% | IGROV1 ovarian 4.17% | OVCAR-3 ovarian 1.6% | HS 578T breast 9.51% | NCI/ADR-RES ovarian 0.235%

CCC(C)Nc1ccc(NC(C)CC)cc1 (stereo not given)
inactive: SR leukemia 76.1% | RPMI-8226 leukemia 65.8% | OVCAR-8 ovarian 89.2% | OVCAR-5 ovarian 103% | OVCAR-4 ovarian 84.1% | SK-OV-3 ovarian 98.4% | IGROV1 ovarian 65.4% | OVCAR-3 ovarian 28.6% | HS 578T breast 110% | NCI/ADR-RES ovarian 94.5%

C=C1C(=O)O[C@H]2[C@H]1CC/C(COC(=O)NCCCCCCCCNC(=O)OC/C1=C/CC[C@@]3(C)O[C@H]3[C@H]3OC(=O)C(=C)[C@@H]3CC1)=C\CC[C@@]1(C)O[C@@H]21
inactive: SK-OV-3 ovarian 34.4% | HS 578T breast 17.4% | NCI/ADR-RES ovarian 43.9%
active: SR leukemia -37.6% | RPMI-8226 leukemia -42.8% | OVCAR-8 ovarian -51.2% | OVCAR-5 ovarian -79.6% | OVCAR-4 ovarian -82.9% | IGROV1 ovarian -74.3% | OVCAR-3 ovarian -94.1%

CCNC(=O)Oc1ccc(/C(=C(/C)Cc2ccc(OC)cc2)c2ccc(OCCN3CCCCCC3)cc2)cc1
active: SR leukemia -51.7%
inactive: RPMI-8226 leukemia 20.3% | OVCAR-8 ovarian 75.4% | OVCAR-5 ovarian 94.8% | OVCAR-4 ovarian 87.9% | SK-OV-3 ovarian 87.7% | IGROV1 ovarian 78% | OVCAR-3 ovarian 59.5% | HS 578T breast 67.2% | NCI/ADR-RES ovarian 76.7%

NC(CSC(c1ccccc1)(c1ccccc1)c1ccc2c(c1)OCO2)C(=O)O (stereo not given)
active: SR leukemia 5.57% | RPMI-8226 leukemia -7.99% | OVCAR-3 ovarian 3.46%
inactive: OVCAR-8 ovarian 19.4% | OVCAR-5 ovarian 41% | OVCAR-4 ovarian 70.7% | SK-OV-3 ovarian 15.2% | IGROV1 ovarian 42.2% | HS 578T breast 15.7% | NCI/ADR-RES ovarian 53.9%

O=C(N/N=C/c1ccc(Cl)cc1Cl)c1ccc2nc(-c3ccc(Cl)cc3)[nH]c2c1
inactive: OVCAR-8 ovarian 14.2% | OVCAR-5 ovarian 23.7% | SK-OV-3 ovarian 49.8% | HS 578T breast 33% | NCI/ADR-RES ovarian 41.2%
active: SR leukemia -24.2% | RPMI-8226 leukemia 2.83% | OVCAR-4 ovarian -17.9% | IGROV1 ovarian -27.4% | OVCAR-3 ovarian -52.9%

CNC(=O)c1c(NC(=O)c2ccc(C(C)(C)C)cc2)sc2c(CN(C)C)c(O)ccc12
active: SR leukemia 3.65% | RPMI-8226 leukemia -28.1% | OVCAR-5 ovarian -30.9%
inactive: OVCAR-8 ovarian 23.7% | OVCAR-4 ovarian 67.5% | SK-OV-3 ovarian 34.1% | IGROV1 ovarian 20.3% | OVCAR-3 ovarian 32.7% | HS 578T breast 54.7% | NCI/ADR-RES ovarian 11.4%

Cc1[nH]c(/C=C/C(=O)c2ccc(C(F)(F)F)c(F)c2)c(C)c1C(=O)NCC(C)C
inactive: SR leukemia 85.6% | RPMI-8226 leukemia 95.8% | OVCAR-8 ovarian 89.4% | OVCAR-5 ovarian 101% | OVCAR-4 ovarian 101% | SK-OV-3 ovarian 105% | IGROV1 ovarian 107% | OVCAR-3 ovarian 112% | HS 578T breast 97.9% | NCI/ADR-RES ovarian 98.9%

COc1cc(C(=O)c2c(-c3ccccc3)oc3c(OC)cccc23)cc(OC)c1O
inactive: SR leukemia 11.1% | RPMI-8226 leukemia 23.9% | OVCAR-8 ovarian 20.4% | OVCAR-5 ovarian 45.7% | OVCAR-4 ovarian 42.1% | SK-OV-3 ovarian 45.1% | IGROV1 ovarian 18.8% | NCI/ADR-RES ovarian 10.5%
active: OVCAR-3 ovarian 0.78% | HS 578T breast 4.85%

COc1ccc(OC)c(-c2cn3nc(-c4c[nH]c5ccc(Br)cc45)sc3n2)c1
active: OVCAR-4 ovarian -21.3%
inactive: SR leukemia 22.1% | RPMI-8226 leukemia 79.3% | OVCAR-8 ovarian 25.6% | OVCAR-5 ovarian 47.9% | SK-OV-3 ovarian 80.8% | IGROV1 ovarian 40.6% | OVCAR-3 ovarian 60% | HS 578T breast 43.7% | NCI/ADR-RES ovarian 32.1%

COc1ccc(C2C3=C(COC3=O)N(CCO)c3cc4c(cc32)OCCO4)cc1OC (stereo not given)
active: OVCAR-3 ovarian -37% | HS 578T breast -11.4%
inactive: SR leukemia 16.8% | RPMI-8226 leukemia 28.5% | OVCAR-8 ovarian 53.3% | OVCAR-5 ovarian 67.1% | OVCAR-4 ovarian 41.3% | SK-OV-3 ovarian 29.2% | IGROV1 ovarian 37.1% | NCI/ADR-RES ovarian 65.4%

CCn1cc(C(=O)NN=C2CCCCCC2)c(=O)c2ccc(C)nc21
inactive: SR leukemia 85.8% | RPMI-8226 leukemia 88.1% | OVCAR-8 ovarian 92.5% | OVCAR-5 ovarian 92.6% | OVCAR-4 ovarian 79.6% | SK-OV-3 ovarian 98.2% | IGROV1 ovarian 81.5% | OVCAR-3 ovarian 86.2% | HS 578T breast 80.1% | NCI/ADR-RES ovarian 89.4%

CS(=O)(=O)Cc1cnc(C2OCCO2)s1
inactive: SR leukemia 123% | RPMI-8226 leukemia 109% | OVCAR-8 ovarian 104% | OVCAR-5 ovarian 106% | OVCAR-4 ovarian 100% | SK-OV-3 ovarian 139% | IGROV1 ovarian 97.5% | OVCAR-3 ovarian 96.3% | HS 578T breast 106% | NCI/ADR-RES ovarian 103%
